The values that follow come from PubChem BioAssay.

Assay [1] has as its system Wnt5a (protein binding on small-molecule microarray). Put plainly: small molecules binding Wnt5a protein – biophysical, small-molecule microarray, 635/667 nm fluorescence, primary screen (AID 1142).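 Also: fluorescence read at 667 nm with signal to noise per printed feature.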 The note with it: 635 nm fluorescence, higher = more signal.
Assay [2] is described as follows: ATP-based viability of Huh7 replicon cells – cell-based, CellTiter-Glo luminescence, basal, 48 h, cytotoxicity control for HCV replication inhibitor project, primary screen (AID 1143).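 Also: Huh7 hepatoma cells carrying a hepatitis C replication reporter with no stimulus; test concentration not given here.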 The note with it: higher = more signal, called active from +8 up or from −8 down.
Assay [3] can be described thus: basal CRE-LacZ reporter activity in PC12 – cell-based, unstimulated, primary screen (AID 1145). The following applies: no forskolin, luminescence, 4.5 h, higher = more signal, called active from +8 up or from −8 down.
Assay [4] in a line: forskolin-driven CRE-LacZ activity in PC12 – cell-based, CRE-LacZ reporter, forskolin-stimulated, primary screen (AID 1146).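 Also: PC12 cells with 6xCRE LacZ reporter stimulated by forskolin 10 µM; beta-galactosidase reporter signal reflecting CREB driven transcription.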 The following applies: luminescence, 4.5 h, higher = more signal, called active from +8 up or from −8 down.
Assay [5] concerns the target Streptavidin (Streptomyces avidinii) (UniProt P22629). Put plainly: compounds binding control protein streptavidin – biophysical, small-molecule microarray, 635/667 nm fluorescence, artefact control for SMM compound annotation, primary screen (AID 1147).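 Also: signal reflects streptavidin binding to arrayed compounds as a control protein.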 The note with it: higher = more signal.
A short description of assay [6]: probe aInhba binding on compound microarray – biochemical, small-molecule microarray, 635/667 nm fluorescence, primary screen (AID 1148).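 Also: score merges 667nm spot fluorescence with signal-to-noise for antibody binding to printed compounds.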 The note with it: higher = more signal.
Assay [7] concerns the target Torsin-1A (Homo sapiens) (UniProt O14656). Description: TOR1A wild-type binding on microarray – cell lysate, small-molecule microarray, lysate, 635/667 nm, primary screen (AID 1149). The following applies: COS7 hTOR1A-WT lysate, 635 nm fluorescence, higher = more signal.
Assay [8] shares this target. Put plainly: torsin A mutant lysate binding on microarrays – cell lysate, small-molecule microarray, COS7 lysate, 635/667 nm fluorescence, primary screen (AID 1150).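 Also: score pools 667 nm emission and signal to noise measuring lysate protein binding.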 The following applies: COS7 hTOR1A mutant lysate, 635 nm fluorescence, higher = more signal.
The subject of assay [9] is Sonic hedgehog protein (Shh). Description: Sonic hedgehog microarray binding compounds – biochemical, small-molecule microarray, 635/667 nm fluorescence, primary screen (AID 1151).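 Also: Shh protein binding to compounds spotted on small-molecule microarray slides; score combines spot fluorescence intensity with signal-to-noise across triplicate slides.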 The note with it: 635 nm fluorescence, higher = more signal.
Assay [10] is described as follows: optical density shifts of acrAB sulA E. coli – strain DRC41, OD650, 48 h, E. coli filamentation inducer project, primary screen (AID 1152).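 Also: E. coli MC1000 strain DRC41 lacking acrAB efflux pump and sulA.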 The following applies: higher = more signal, called active from +8 up or from −8 down.
A short description of assay [11]: probe aLefty1 binding on compound microarray – biochemical, small-molecule microarray, 635/667 nm fluorescence, primary screen (AID 1153).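 Also: score merges spot fluorescence with signal-to-noise ratio from the scanned slide images.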 The note with it: higher = more signal.
The nature of assay [12]: plasmodial surface anion channel blockers, osmotic lysis – cell-based, P. falciparum Indochina, OD700, 1 h, primary screen (AID 1154). The following applies: P. falciparum Indochina infected RBC osmotic lysis, higher = more signal, called active from +8 up or from −8 down.
A short description of assay [13]: plasmodial surface anion channel blockers, osmotic lysis – cell-based, P. falciparum Indochina, OD700, 2 h, primary screen (AID 1155).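 Also: lysis reports solute entry through the parasite surface anion channel PSAC.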 The following applies: P. falciparum Indochina infected erythrocytes, higher = more signal, called active from +8 up or from −8 down.
Assay [14] is described as follows: changes in parasitized red cell lysis, either direction – P. falciparum Indochina, OD700, 3 h, PSAC antagonist project, primary screen (AID 1156). The following applies: P. falciparum-infected erythrocytes, osmotic lysis, higher = more signal, called active from +8 up or from −8 down.
Assay [15] is described as follows: plasmodial surface anion channel blockers, osmotic lysis – cell-based, P. falciparum Indochina, OD700, 18 h, primary screen (AID 1157). The note with it: P. falciparum Indochina infected erythrocytes, osmotic lysis OD700, 18 h; higher = more signal, called active from +8 up or from −8 down.
Assay [16] can be described thus: S6 kinase pathway phospho-S6 level changes – cell-based, A549, cytoblot, luminescence, serum-stimulated, primary screen (AID 1158).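 Also: serum-stimulated A549 lung adenocarcinoma cells; signal is phosphorylated S6 detected by cytoblot immunostaining with HRP secondary.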 The following applies: 5 h, higher = more signal.
The target in assay [17] is NADPH oxidase 2 (Homo sapiens) (UniProt P04839). Description: compounds shifting NOX2 Amplex Red fluorescence – cell-based, HEK293-NOX2, PMA-stimulated, NOX inhibitor project, primary screen (AID 1159). Also: test concentration not given here. The note with it: 45 min, higher = more signal, called active from +8 up or from −8 down.
NADPH oxidase 2 (Homo sapiens), sequence (P04839 whole entry, looked up): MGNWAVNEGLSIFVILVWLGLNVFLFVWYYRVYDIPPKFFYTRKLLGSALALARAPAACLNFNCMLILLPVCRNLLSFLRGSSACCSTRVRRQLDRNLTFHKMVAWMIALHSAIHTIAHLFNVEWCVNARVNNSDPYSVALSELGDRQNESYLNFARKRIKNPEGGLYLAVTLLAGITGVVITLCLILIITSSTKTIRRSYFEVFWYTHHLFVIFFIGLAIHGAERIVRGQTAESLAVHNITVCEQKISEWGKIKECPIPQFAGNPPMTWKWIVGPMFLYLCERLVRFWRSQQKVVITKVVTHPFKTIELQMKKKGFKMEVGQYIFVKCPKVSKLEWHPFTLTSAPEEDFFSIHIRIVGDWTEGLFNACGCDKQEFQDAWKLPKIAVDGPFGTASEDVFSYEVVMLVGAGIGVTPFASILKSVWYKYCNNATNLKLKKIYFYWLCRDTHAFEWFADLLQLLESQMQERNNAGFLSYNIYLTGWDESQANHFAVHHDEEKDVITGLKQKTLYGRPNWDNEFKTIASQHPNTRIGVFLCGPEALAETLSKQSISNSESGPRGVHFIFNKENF
In assay [18] the target is NADPH oxidase 4 (Homo sapiens) (UniProt Q9NPH5). Description: compounds shifting NOX4 Amplex Red fluorescence – cell-based, HEK293-NOX4, tetracycline-induced, NOX inhibitor project, primary screen (AID 1160). The note with it: HEK293-NOX4, Amplex Red H2O2 fluorescence, 45 min; higher = more signal, called active from +8 up or from −8 down.
NADPH oxidase 4 (Homo sapiens), sequence (Q9NPH5 whole entry, looked up): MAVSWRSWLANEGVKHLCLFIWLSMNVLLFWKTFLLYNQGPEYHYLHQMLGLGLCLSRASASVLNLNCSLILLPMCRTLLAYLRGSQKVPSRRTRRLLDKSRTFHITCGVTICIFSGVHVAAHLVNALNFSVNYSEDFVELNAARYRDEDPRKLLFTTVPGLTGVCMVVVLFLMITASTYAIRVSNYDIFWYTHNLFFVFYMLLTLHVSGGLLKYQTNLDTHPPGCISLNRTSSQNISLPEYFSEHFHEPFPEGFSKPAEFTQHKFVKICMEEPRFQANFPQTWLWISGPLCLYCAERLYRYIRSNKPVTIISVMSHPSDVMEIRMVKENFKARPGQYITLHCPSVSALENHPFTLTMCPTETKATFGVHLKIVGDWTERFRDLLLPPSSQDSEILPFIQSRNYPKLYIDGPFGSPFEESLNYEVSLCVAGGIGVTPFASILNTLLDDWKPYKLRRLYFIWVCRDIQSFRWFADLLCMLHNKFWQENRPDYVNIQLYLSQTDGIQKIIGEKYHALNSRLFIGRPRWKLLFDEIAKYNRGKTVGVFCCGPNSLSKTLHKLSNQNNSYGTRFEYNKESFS
Assay [19] addresses NADPH oxidase 5 (Homo sapiens) (UniProt Q96PH1). Put plainly: compounds shifting NOX5 Amplex Red fluorescence – cell-based, HEK293-NOX5, NOX inhibitor project, primary screen (AID 1161). The note with it: HEK293-NOX5, ionomycin, 45 min, higher = more signal.

Calls of active or inactive are those of the source.

Torsin-1A (Homo sapiens), sequence (O14656 whole entry, looked up): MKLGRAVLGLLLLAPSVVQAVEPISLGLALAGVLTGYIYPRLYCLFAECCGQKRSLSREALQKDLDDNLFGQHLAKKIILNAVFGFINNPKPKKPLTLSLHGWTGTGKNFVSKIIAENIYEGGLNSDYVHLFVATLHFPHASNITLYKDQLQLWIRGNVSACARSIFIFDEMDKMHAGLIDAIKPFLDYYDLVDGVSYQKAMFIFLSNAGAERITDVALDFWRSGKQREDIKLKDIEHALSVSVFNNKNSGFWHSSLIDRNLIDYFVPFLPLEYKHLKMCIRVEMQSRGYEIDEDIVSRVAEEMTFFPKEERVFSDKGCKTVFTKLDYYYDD
NADPH oxidase 5 (Homo sapiens), sequence (Q96PH1 whole entry, looked up): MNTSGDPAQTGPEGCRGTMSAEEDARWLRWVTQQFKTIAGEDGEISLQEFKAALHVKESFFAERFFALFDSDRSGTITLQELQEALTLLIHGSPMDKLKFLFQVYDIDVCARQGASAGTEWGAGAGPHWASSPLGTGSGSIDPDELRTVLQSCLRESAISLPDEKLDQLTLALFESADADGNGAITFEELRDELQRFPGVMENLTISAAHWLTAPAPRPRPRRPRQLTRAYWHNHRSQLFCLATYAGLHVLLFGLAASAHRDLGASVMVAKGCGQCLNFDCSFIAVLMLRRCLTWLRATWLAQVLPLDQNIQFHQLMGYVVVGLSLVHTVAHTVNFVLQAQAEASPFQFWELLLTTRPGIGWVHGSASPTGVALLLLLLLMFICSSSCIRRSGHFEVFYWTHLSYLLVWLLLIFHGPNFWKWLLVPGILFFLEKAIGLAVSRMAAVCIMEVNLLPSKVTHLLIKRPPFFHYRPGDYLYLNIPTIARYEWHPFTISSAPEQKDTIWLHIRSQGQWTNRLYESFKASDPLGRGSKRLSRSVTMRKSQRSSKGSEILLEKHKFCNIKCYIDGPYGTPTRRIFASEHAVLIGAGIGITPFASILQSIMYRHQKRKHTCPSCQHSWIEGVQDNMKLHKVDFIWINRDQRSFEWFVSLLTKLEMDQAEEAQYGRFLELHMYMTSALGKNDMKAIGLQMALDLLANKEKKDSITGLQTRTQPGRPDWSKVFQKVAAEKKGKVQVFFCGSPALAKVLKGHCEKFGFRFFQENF
Streptavidin (Streptomyces avidinii), sequence (P22629 whole entry, looked up): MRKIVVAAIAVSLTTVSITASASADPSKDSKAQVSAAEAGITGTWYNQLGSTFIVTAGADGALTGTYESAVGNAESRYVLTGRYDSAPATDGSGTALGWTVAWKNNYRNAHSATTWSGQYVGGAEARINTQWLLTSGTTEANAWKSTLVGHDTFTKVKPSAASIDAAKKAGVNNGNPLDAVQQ

Turning to `O=C1OCCC=C[C@H]2OC34C=CCN(Cc5ccccc5)C(=O)[C@H]3N(CCO)C(=O)[C@@H]4C12` (stereo partly specified), the composite z-score in assay [1] is -0.17; in assay [5], -0.88; in [6], -0.285; in assay [7], -0.42; in assay [8], -0.261; in assay [9], -0.127. The composite z-score in assay [11] is -0.133. Moreover, the z-score in [2] was -4.38 (inactive); in [3], -0.899 (inactive); in [4] it was -0.894 (inactive); in assay [10], 2.51 (inactive); in assay [12], 1.07 (inactive); in assay [13] it was -0.436 (inactive). Besides, the z-score in assay [14] is -0.769 (inactive); in assay [15], -0.8 (inactive); in assay [16], 1.82; in assay [17], 0.681 (inactive); in [18] it was -0.573 (inactive); in assay [19] it was 0.869.

With `CN(C)C(=O)[C@@]1(Cc2ccccc2N=[N+]=[N-])N=C(c2ccc(OCCCO)cc2)O[C@H]1c1ccccc1CN=[N+]=[N-]`, the composite z-score in assay [1] turned out to be 0.549; in [5], 1.41; in [6], 0.372; in [7], 0.477; in assay [8], 1.24; in assay [9] it was 0.397. The compound further showed a composite z-score in [11] of 0.635. Also, the z-score in assay [2] is -3.09 (inactive); in assay [3], 1.65 (inactive); in assay [4], -1.39 (inactive); in [10], 1.04 (inactive); in assay [12] it was 17.8 (active); in [13] it was 2.5 (inactive). The z-score in [14] was 2.73 (inactive); in [15], -0.682 (inactive); in assay [16], 1.01; in assay [17], -1.52 (inactive); in assay [18], 1.06 (inactive); in [19] it was 0.474.

`COCCOC(=O)N1C(=O)[C@@]2(c3cc(C#CCNC(N)=O)ccc31)[C@H](c1ccc(OCCO)cc1)N1[C@H](c3ccccc3)[C@H](c3ccccc3)OC(=O)[C@H]1[C@@H]2C(=O)Nc1nc2ccccc2s1`: the composite z-score was 0.483 in assay [1]; 0.422 in [5]; -0.224 in assay [6]; 0.72 in [7]; 0.471 in assay [8]; 1.6 in [9]. Further, the composite z-score in assay [11] was found to be 0.0844. Besides, the z-score in assay [2] is -1.6 (inactive); in assay [3] it was 0.627 (inactive); in [4], -1.2 (inactive); in assay [10], 2.28 (inactive); in assay [12], 2.66 (inactive); in assay [13], 1.67 (inactive). For the same compound, the z-score in [14] is 0.73 (inactive); in [15] it was 1.24 (inactive); in assay [16], 0.652; in assay [17], 0.398 (inactive); in assay [18] it was -0.211 (inactive); in assay [19], 1.12.

Turning to `COCC(=C=CC[C@H](O)c1ccc(OCCO)cc1)C[C@H](O)c1ccccn1`, the composite z-score in assay [1] was -0.0253; in [5], -0.65; in assay [6], -0.018; in [7] it was -0.353; in assay [8], 0.904; in assay [9], 1.05. Moreover, the composite z-score in assay [11] is -0.194. Further, the z-score in assay [2] was -0.23 (inactive); in [3] it was 3.18 (inactive); in [4], -1.44 (inactive); in assay [10], 1.36 (inactive); in [12] it was 8.89 (active); in assay [13], 0.989 (inactive). Moreover, the z-score is 0.938 (inactive) in assay [14]; 0.48 (inactive) in assay [15]; -0.324 in assay [16]; 2.36 (inactive) in [17]; 1.71 (inactive) in assay [18]; 1.32 in assay [19].

As to `CCCC/C=C/[C@H]([C@@H](O)Cc1ccccc1)N(CC#Cc1ccccc1)Cc1ccccc1Br`, the composite z-score in assay [1] was -0.238; in [5] it was -0.951; in [6], -0.302; in assay [7], -0.335; in [8], -0.242; in [9], -1.29. Moreover, in assay [11], the composite z-score was -0.0061. Also, the z-score is -0.677 (inactive) in assay [2]; -0.0534 (inactive) in assay [3]; -0.967 (inactive) in assay [4]; 2.99 (inactive) in assay [10]; 2.63 (inactive) in [12]; 1.29 (inactive) in [13]. Further, the z-score in assay [14] is -0.0195 (inactive); in [15], 0.522 (inactive); in assay [16], 0.108; in assay [17], -0.424 (inactive); in assay [18], 0.426 (inactive); in [19], -0.622.

`C/C(=N\O)C(=O)NCCCCCNC(=O)OCc1ccccc1`: the composite z-score was 0.321 in assay [1]; 1.24 in assay [5]; -0.0471 in assay [6]; 0.228 in assay [7]; 0.173 in assay [8]; 0.371 in [9]. The composite z-score in [11] is -0.194. Also, the z-score in assay [2] was -0.564 (inactive); in assay [3], 1.67 (inactive); in assay [4], -1.47 (inactive); in [10], 1.93 (inactive); in assay [12], 15.4 (active); in assay [13], 2.09 (inactive). Also, the z-score in [14] is -0.222 (inactive); in assay [15], 0.501 (inactive); in assay [16], -0.246; in assay [17], -0.459 (inactive); in assay [18] it was 0.0531 (inactive); in assay [19], -0.588.

Take `C=CCc1cccc([C@H]2N[C@H](C(=O)O)CC[C@@H]2C)c1`: the composite z-score was 0.023 in [1]; -0.0599 in assay [5]; -0.101 in assay [6]; 0.352 in assay [7]; 0.122 in [8]; 1.54 in assay [9]. For the same compound, the composite z-score in assay [11] was -0.237. In addition, the z-score is 0.0815 (inactive) in [2]; 1.46 (inactive) in assay [3]; -0.675 (inactive) in [4]; 0.574 (inactive) in assay [10]; 0.734 (inactive) in assay [12]; 1.15 (inactive) in assay [13]. Moreover, the z-score in assay [14] was 0.794 (inactive); in [15], 0.443 (inactive); in [16], -0.167; in [17], 0.183 (inactive); in [18] it was 0.773 (inactive); in assay [19] it was 0.0482.

As to `CO[C@H]1COC(=O)[C@@H](Cc2ccccc2)NC(=O)[C@@H](C)COC(=O)CC=C[C@@H]1C`, the composite z-score was -0.0866 in assay [1]; -0.282 in assay [5]; -0.263 in [6]; 0.379 in [7]; -0.0112 in assay [8]; 1.02 in assay [9]. For the same compound, the composite z-score in assay [11] was -0.0573. Besides, the z-score is 0.7 (inactive) in assay [2]; 8.02 (active) in assay [3]; -0.445 (inactive) in [4]; 0.428 (inactive) in [10]; -0.224 (inactive) in [12]; -0.204 (inactive) in assay [13]. The z-score in [14] is -0.234 (inactive); in assay [15], -0.481 (inactive); in assay [16], -0.003; in assay [17], -0.246 (inactive); in assay [18], 0.937 (inactive); in [19], 0.264.

For `CN(C)CCCC[C@@H]1NC(=O)[C@@H]2C[C@H](C(=O)O)[C@H](c3ccc(O)cc3)N2C1=O`, the composite z-score came to 0.471 in [1]; 0.0842 in [5]; 0.174 in assay [6]; 0.939 in assay [7]; 0.395 in [8]; 1.92 in [9]. In addition, the composite z-score in assay [11] turned out to be 0.616. The z-score in [2] is -3.87 (inactive); in assay [3], 0.415 (inactive); in assay [4], -0.183 (inactive); in assay [10], 2.66 (inactive); in assay [12], 0.847 (inactive); in assay [13], -1.57 (inactive). Also, the z-score was -3.19 (inactive) in assay [14]; -1.98 (inactive) in assay [15]; 1.03 in [16]; -2.71 (inactive) in assay [17]; -3.88 (inactive) in assay [18]; -2.48 in assay [19].
